Screens: PubChem BioAssay, Buhrlage Lab, Dana-Farber Cancer Institute and Novartis Institutes for BioMedical Research (Cambridge, Mass)
The list is not random: actives were taken first. Their share in the collection is about 12%.
USP17 inh: inhibitors of human USP17 deubiquitinase; purified USP17, Ub-rhodamine cleavage fluorescence, 3 h; inhibition, % at 50 µM; actives 6.5% (n = 47,000)
USP28 inh: blocks human USP28 ubiquitin-rhodamine cleavage | inhibition, % at 25 µM | actives 3% (n = 47,000) | purified USP28, Ub-rhodamine cleavage fluorescence, 30 min
Target sequence (Q96RU2 whole entry, looked up): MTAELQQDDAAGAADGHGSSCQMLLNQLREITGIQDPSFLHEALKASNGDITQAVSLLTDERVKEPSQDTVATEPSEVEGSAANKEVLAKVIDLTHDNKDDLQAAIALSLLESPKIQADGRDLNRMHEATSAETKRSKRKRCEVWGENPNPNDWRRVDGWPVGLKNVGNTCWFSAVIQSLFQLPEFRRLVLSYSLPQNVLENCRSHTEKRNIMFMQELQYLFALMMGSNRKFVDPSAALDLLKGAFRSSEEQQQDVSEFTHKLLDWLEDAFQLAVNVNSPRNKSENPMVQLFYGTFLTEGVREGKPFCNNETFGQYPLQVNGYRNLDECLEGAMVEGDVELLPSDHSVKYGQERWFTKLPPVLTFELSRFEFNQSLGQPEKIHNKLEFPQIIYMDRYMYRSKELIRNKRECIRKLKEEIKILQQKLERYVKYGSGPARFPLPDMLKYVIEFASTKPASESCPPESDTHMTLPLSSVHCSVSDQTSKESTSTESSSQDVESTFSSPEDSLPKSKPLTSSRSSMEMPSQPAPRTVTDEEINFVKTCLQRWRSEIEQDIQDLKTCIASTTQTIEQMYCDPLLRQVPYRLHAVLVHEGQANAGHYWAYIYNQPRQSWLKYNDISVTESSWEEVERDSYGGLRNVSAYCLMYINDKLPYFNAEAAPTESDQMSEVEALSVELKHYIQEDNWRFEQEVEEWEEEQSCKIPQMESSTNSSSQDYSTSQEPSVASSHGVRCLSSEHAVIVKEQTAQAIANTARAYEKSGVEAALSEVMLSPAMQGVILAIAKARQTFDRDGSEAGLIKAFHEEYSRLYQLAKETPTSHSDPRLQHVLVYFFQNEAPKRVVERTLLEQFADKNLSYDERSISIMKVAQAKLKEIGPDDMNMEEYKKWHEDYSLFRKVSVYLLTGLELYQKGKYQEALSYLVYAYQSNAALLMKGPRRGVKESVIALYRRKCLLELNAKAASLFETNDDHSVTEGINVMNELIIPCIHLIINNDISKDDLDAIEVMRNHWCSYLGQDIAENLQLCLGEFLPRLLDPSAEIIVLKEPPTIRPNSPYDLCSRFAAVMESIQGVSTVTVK
USP30 inh: human USP30 deubiquitinase inhibition | Q70CQ3 | purified USP30, Ub-rhodamine cleavage fluorescence | inhibition, % at 25 µM | actives 5.3% (n = 47,000) | AID 1645860
OTUD3 block: blocks human OTUD3 ubiquitin-rhodamine cleavage; purified OTUD3, Ub-rhodamine fluorescence, 2 h; inhibition, % at 25 µM; actives 0.7% (n = 47,000); Q5T2D3
Active calls of the source: *; i = inactive; . = no result given. Cut-off read from the data, not from the text of the source: active = inhibition above about 30%; inactive = the rest.

SMILES	USP17 inh	USP28 inh	USP30 inh	OTUD3 block
O=C(NCc1cccnc1)c1cnn2c(C(F)(F)F)cc(-c3ccc(F)cc3)nc12	36*	-1	56*	-3
O=C(Cn1cccc(S(=O)(=O)N2CCCCCC2)c1=O)Nc1ccc(F)cc1	42*	-18	5	-72
COCCN1CC2(CCN(S(=O)(=O)c3ccccc3)CC2)C2(CCN(C)C2=O)C1 (stereo unspecified)	-22	-10	-12	-5
COc1ccc(NCc2nc3ccccc3n2Cc2ccccc2)cc1	64*	9	-30	-4
CC1CCc2sc(NC(=O)c3ccccc3Oc3ccccc3)c(C(N)=O)c2C1 (stereo unspecified)	83*	6	21	11
Cn1ncc(-c2nc(-c3ccc(Cl)cc3)cs2)c1NC(=O)NC(=O)c1c(F)cccc1F	53*	.	.	-4
COc1ccc(-c2noc(C3CCCN3C(=O)Nc3ccc(C)cc3C)n2)cc1 (stereo unspecified)	14	15	33*	16
COc1cc(NC(=O)Cn2c(=O)n(-c3ccc(CC(=O)NC4CCCC4)cc3)c(=O)c3ccccc32)cc(OC)c1	41*	44*	21	43*
COc1ccc(NC(=O)Cn2c(=O)n(-c3ccc(CC(=O)NCc4ccco4)cc3)c(=O)c3ccccc32)cc1Cl	12	-9	-1	9
COc1ccc(CC(=O)NC2CCN(c3ccc(C)cc3)C2=O)cc1 (stereo unspecified)	38*	16	17	14
Cc1nc2nc(SCc3nc4ccccc4n3C)[nH]c2cc1Br	53*	-26	-178	-47
Cc1ccc(C(=O)Nc2cccc(-n3c(C)nc4ncccc4c3=O)c2)cc1	-77	13	-3	0
O=C(CC1SC(N2CCOCC2)=NC1=O)Nc1cccc2ccccc12 (stereo unspecified)	0	9	-29	5
COc1ccccc1CNC(=O)CCCCn1c(=O)c2ccccc2n(CC(=O)NCCC2=CCCCC2)c1=O	43*	-3	4	6
CC(NC(=O)CSc1nnc2n(-c3ccccc3)c(=O)c3ccccc3n12)c1ccccc1 (stereo unspecified)	12	10	48*	8
CC(=O)c1sc(NC(=O)COc2ccc(N(C)S(=O)(=O)c3ccc(C)cc3)cc2)nc1C	19	-39	-42	-23
Cc1cccc(CNC(=O)Cn2cc(-c3nnco3)c3ccccc32)c1	46*	12	11	3
Cn1cc(S(=O)(=O)N2CCCCCC2)cc1C(=O)Nc1ccc(F)cc1	50*	3	15	4
O=C(c1ccccc1)N1CCC2(CC1)COCCN(Cc1cccnc1)C2	7	12	10	14
COc1ccccc1CN(C(=O)c1ccco1)C(C(=O)NC1CCCC1)c1ccc(C(C)C)cc1 (stereo unspecified)	2	10	35*	12
N#Cc1c(N)nc2c(c1N)C(c1ccccc1)CO2 (stereo unspecified)	44*	18	58*	4
COc1cccc2cc(C(=O)Nc3ccc4c(c3)OCCO4)oc12	1	51*	1	2
O=C(Nc1ccc2c(c1)OCCO2)Nc1nnc(CC(=O)N2CCOCC2)s1	-7	7	2	-11
Cc1ccc(C(=O)/C=C/c2ccc3c(c2)OCCO3)c(OCc2ccccc2)c1	.	-64	-179	-36
COc1ccc(NC(=O)C2CC(=O)Nc3c(-c4ccc(Cl)cc4)cnn32)c(OC)c1 (stereo unspecified)	60*	-6	-1	0
SMILES	USP17 inh	USP28 inh	USP30 inh	OTUD3 block
COc1ccc2nc(NC(=O)C3c4ccccc4C(=O)N(C)C3c3cccs3)sc2c1 (stereo unspecified)	-8	-3	-10	-1
COc1ccc(CCNC(=O)CCn2c(=O)c3ccccc3n(Cc3ccc(F)cc3)c2=O)cc1OC	46*	31*	43*	23
CCN(CC(=O)Nc1cc(C)on1)c1cccc2ccccc12	88*	23	27	12
COc1ccc(C)cc1Nc1cc(C)nc2nc(-c3ccco3)nn12	17	-3	-23	-12
Cc1cc(C)cc(N2C(N)=NC(N)=NC2c2ccccc2F)c1 (stereo unspecified)	17	13	37*	-82
O=C(NCc1ccc2c(c1)OCO2)c1nnc(C(=O)Nc2ccc(F)cc2)s1	6	9	0	6
O=C(NCCc1cccc(F)c1)c1ccc2ccc(N3CCN(c4ncccn4)CC3)n2c1	2	-27	-121	-20
Nc1ncnc(SCc2c(Cl)cccc2Cl)n1	-4	-14	4	0
Brc1ccc(-c2cn3c4ccccc4n(CCN4CCCCC4)c3n2)cc1	20	9	18	5
Cc1cc(O)cc2c1C(=O)c1c(O)ccc(O)c1C2=O	-37	-81	-385	-97
